Source: PubChem BioAssay (several laboratories)
Only some compounds are listed: those with a hit (about 3.8% of all), similar ones and a draw of the others.
HSF1 inhib – HSF1 inhibition | NIH3T3-HGL HSE-luciferase, MG132-induced, luminescence 8 h; active compounds read low | activity change, negative = inhibition, % at 7.5 µM (by protocol) | actives 0.77% (n = 300,000);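 active means more than half of replicate wells show activity change below -50%, luminescence cut by over half; inconclusive means some wells, but at most half, below -50%; inactive means no replicate well below -50%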;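 further: luciferase reports HSF-1 transcriptional activity via heat shock element; 0% = median of DMSO wells and -100% = zero luminescence signal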
Hsp70 act – switches on Hsp70 transcription | HeLa Hsp70 promoter luciferase reporter, luminescence; scaled: vehicle 0, proteasome-inhibitor control 100% | activation, % at 10 µM | actives 0.04% (n = 200,000);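 active means activation above the mean across all tested compounds plus 3 SD, cutoff set per campaign, cut at about 5.5% in these data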;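 further: 100% = MG132 at 30 µM as the positive control and 0% = DMSO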
HSP90 inh – blocks HSP90-mediated luciferase refolding in reticulocyte lysate; Rabbit reticulocyte lysate, luciferase refolding luminescence, 3 h; inhibition, % at 5.6 µM; actives 0.91% (n = 290,000);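 active means inhibition above the screen-wide mean plus 3 SD, computed separately per campaign, cut at about 16% in these data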;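 further: 0% = DMSO wells and 100% = 60 µM geldanamycin wells; inhibitors lower the luminescence because luciferase stays unfolded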
HSF-1 act – increases HSF-1 driven luciferase reporter signal; NIH3T3-HGL HSF-1 luciferase reporter, MG132, 8 h; 100% = twice DMSO control signal; activation, % at 9 µM; actives 1.7% (n = 300,000);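 active means mean replicate activation of at least 50% with a set share of replicates each reaching 50%; inconclusive means only one of those two conditions met; inactive means mean below 50% and too few replicates reaching it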;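 further: 0% = median of the neutral control wells and 100% = twice that signal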
NALP1 inh – inhibitors of NALP1 inflammasome in yeast; S. cerevisiae NALP1/ASC/caspase-1 growth, X-gal OD620, 72 h; inhibition, % at 10 µM; actives 0.61% (n = 280,000); AID 2071; in the data active means inhibition mostly above about 24%, no sharp cut-off; inactive means mostly below about 32%
p-CIP stab down – p/CIP protein destabilization; F442A p/CIP-EGFP cells, EGFP fluorescence, 16 h; decrease of EGFP signal, % at 10 µM; actives 0.01% (n = 290,000); AID 1984;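 active means EGFP signal decrease of at least 30% at 10 µM or well 3 SD below plate mean, unless failing retest; inactive means the rest, including hits failing retest or dose response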
HSP90 inh confirm – confirmation of HSP90 inhibitors | actives 64% (n = 2,300) | AID 1846 | shares compounds with HSP90 inh | inhibition, % at 5.9 µM | rabbit reticulocyte lysate, luciferase refolding luminescence, 3 h; in the data active means inhibition above about 18%;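 further: 0% = vehicle wells and 100% = reference inhibitor wells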
FLuc counter – blocks native firefly luciferase in HSP90 counter-screen. shares compounds with HSP90 inh. purified native firefly luciferase, luminescence. inhibition, % at 5.9 µM. actives 48% (n = 2,300);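 active means inhibition above the mean inhibition of all tested sample wells plus 3 SD, cut at about 10% in these data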;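 further: 0% = DMSO with luciferase and 100% = wells lacking luciferase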
* marks the source's active call; other numbers are inactive results; ? = inconclusive; / = not tested or not shown.

SMILES	HSF1 inhib	Hsp70 act	HSP90 inh	HSF-1 act	NALP1 inh	p-CIP stab down	HSP90 inh confirm	FLuc counter
COc1ccc(N=CC2=C(O)c3ccccc3C2=O)cc1	-24.7	0.0	28.9*	-18.4	17.8	-5.6	76.8*	79.7*
COc1ccc(C(=O)Nn2c(SCc3ccc([N+](=O)[O-])cc3)nc3ccccc3c2=O)cc1	?	1.1	55.2*	-59.8	1.6	-14.6	45.1*	33.4*
Cc1nc(-c2ccc(Cl)cc2)sc1C(=O)O	22.7	0.0	10.6	43.3	-5.6	11.1	/	/
CCn1nc(C)cc1C(=O)N1CCCC(N2CCN(c3ccccc3OC)CC2)C1 (configuration not stated)	-4.7	/	1.5	-6.9	9.7	-11.2	/	/
COc1ccccc1C(=O)NC(=O)COC(=O)/C(=C/c1ccccc1)NC(C)=O	3.1	/	-1.0	7.2	12.9	5.7	/	/
O=C(NCc1ccco1)C1CCCN(S(=O)(=O)Cc2ccccc2)C1 (configuration not stated)	-8.0	-0.3	49.1*	-6.1	20.8	3.3	-2.0	-8.0
Cc1cccc(N2CCN(C(=O)CCC(=O)N3CCOc4ccc(Cl)cc43)CC2C)c1 (configuration not stated)	3.9	/	-0.6	9.4	7.4	3.6	/	/
CCN(CC)CCCN(C(=O)c1ccco1)c1nc(-c2ccc(Cl)cc2)cs1	14.2	/	7.2	32.9	22.0	-20.3	/	/
CC(=O)NC1=C(Nc2ccc(N(C)C)cc2)C(=O)c2ccccc2C1=O	11.9	/	21.5*	32.9	0.3	-21.2	7.8	-7.8
CC(C)(C)C(=O)CN1C(=O)NC(C)(Cc2ccc3c(c2)OCO3)C1=O (configuration not stated)	-8.9	/	-2.2	-5.9	32.1	-9.2	/	/
CCCN1CCN(CCCNC(=O)Cn2nc(C)n3c(cc4cc(OC)ccc43)c2=O)CC1	-1.7	/	-6.0	1.4	11.3	-12.6	/	/
O=C(NCc1ccco1)c1ccc(C(=O)NCc2ccco2)cc1	-0.4	/	/	-0.4	/	/	/	/
CCCCn1c(SC(C)C(N)=O)nc2cc(C(=O)OC)ccc2c1=O (configuration not stated)	-4.1	-0.4	28.1*	-8.1	-8.1	-8.8	-1.6	-6.4
CCCN1CCc2c(sc3nc(SCC)n(-c4ccc(OC)cc4)c(=O)c23)C1	-6.2	/	2.5	13.0	15.1	-15.7	/	/
COc1ccc(OC)c(N/C=C/C(=O)c2ccccc2)c1	-42.8	/	70.3*	-53.9	3.7	1.1	92.2*	84.5*
CCCc1ccc(-c2ccc(F)c(N)c2)nc1	1.0	-0.7	53.4*	-4.5	-3.7	11.4	76.7*	68.5*
CC1Cc2ccccc2N1C(=O)CSc1nc2cc3c(cc2cc1C#N)OCO3 (configuration not stated)	/	0.2	-0.8	/	21.9	-2.3	/	/
O=C(NNS(=O)(=O)c1ccc(F)cc1)C1CC(c2cccnc2)=NO1 (configuration not stated)	-1.6	0.2	20.6*	4.0	3.6	-4.8	3.4	-0.1
CCOC(=O)Cn1c(=O)oc2cc(S(=O)(=O)N3CCN(c4ccccn4)CC3)ccc21	-3.5	-0.2	1.9	-8.4	-52.5	5.0	/	/
CC(=O)c1cccc(NC(=O)CNC(=O)Cc2ccccc2)c1	-10.4	/	-2.7	-12.7	29.3	3.8	/	/
O=C(CSC1CS(=O)(=O)c2cc([N+](=O)[O-])ccc21)NNC(=O)c1ccccc1 (configuration not stated)	8.1	/	3.9	11.6	/	-8.6	/	/
COC(=O)c1ccc(-c2nc(O)c(C)s2)cc1	2.5	0.4	1.4	4.9	-1.8	18.0	/	/
CC(=O)c1ccc(OCc2cc(C(=O)N(C)Cc3ncc(C)[nH]3)no2)cc1	-0.8	/	-6.7	-3.0	1.8	1.9	/	/
O=C(/C=C/Nc1ccc(F)cc1Br)c1ccccc1	-66.1*	-0.4	18.8*	-70.8	41.5	-3.2	89.0*	82.5*
CCc1ccc(/C=C2\SC(N3CCCC3)=NC2=O)cc1	-7.1	0.1	25.8*	-2.9	-7.2	-11.2	11.5	12.3*
SMILES	HSF1 inhib	Hsp70 act	HSP90 inh	HSF-1 act	NALP1 inh	p-CIP stab down	HSP90 inh confirm	FLuc counter
O=C1C2CCCN2C(=S)N1c1ccccc1 (configuration not stated)	-9.1	/	49.5*	-8.1	7.0	1.5	-8.1	-14.1
CCOc1ccc(CCNC(=O)COC(=O)c2cc(OC)c(OC)cc2[N+](=O)[O-])cc1OCC	-3.9	/	/	-3.0	/	/	/	/
O=C(O)c1ccc(Cn2cc(/C=C\[N+](=O)[O-])c3ccccc32)o1	-0.5	/	43.4*	-21.3	11.0	0.4	3.7	-5.4
O=C(c1ccc([N+](=O)[O-])cc1)N1CCc2ccccc21	4.6	/	/	1.9	/	/	/	/
CCOc1ccc(NC(=O)N2CCC(c3nc4ccccc4[nH]3)CC2)cc1	/	0.1	25.5*	/	-0.1	11.5	-12.7	-15.8
Cc1cc(C)cc(NC(=O)CN2CCN(C(=O)C3CCCO3)CC2)c1 (configuration not stated)	-2.8	/	9.5	0.7	12.0	-10.8	/	/
CCOC(=O)c1c(C)oc(NC(=O)CCl)c1C(=O)OCC	3.1	-0.1	2.3	-2.0	-16.6	4.1	/	/
Cc1ccc(OCC(=O)NC(=S)Nc2ccccn2)c(Br)c1	-62.8*	/	72.5*	-65.7	-1.9	-2.5	80.4*	79.4*
COc1ccccc1OCc1ccc(C(=O)N(C)c2ccccc2)o1	1.8	/	31.9*	19.1	-10.2	-15.8	3.7	-2.1
N/C(=N\OC(=O)/C=C/c1ccccc1Cl)c1ccccn1	-9.5	-0.3	28.4*	-22.8	3.0	-0.9	55.2*	56.9*
CC(=O)Nc1cccc(-c2csc(Nc3ccccn3)n2)c1	-5.3	0.2	19.0*	1.4	9.7	4.3	8.8	-10.2
CCn1c(SCC(=O)N2CCOCC2)nc2sc3c(c2c1=O)CCCC3	3.9	-0.1	2.3	-16.1	1.8	10.1	/	/
C(=C\c1nc2ccccc2[nH]1)/c1ccccc1	18.3	-0.2	30.8*	34.1	-6.4	-10.2	53.7*	48.2*
Cc1ccc(-c2nc(C)c(C(=O)O)s2)cc1	16.1	0.0	74.5*	38.9	-10.8	8.0	84.9*	17.1*
COc1ccc(NC(=S)c2ccc(N(C)C)cc2)cc1	14.7	0.1	-6.3	?	30.1	-5.9	/	/
CC(C)CN1CCC(=O)N([C@H](COc2ccccc2)c2ccccc2)CC1	-1.8	/	1.9	-7.7	14.1	1.0	/	/
Cc1ccc2cc(CCNC(=O)c3ccc(S(=O)(=O)N4CCCCC4)cc3)c(=O)[nH]c2c1	3.0	0.7	34.9*	11.5	10.8	-19.8	0.4	-4.2
Cc1cc(=O)oc2c(C(=O)/C=C/c3ccccc3)c(O)ccc12	7.5	0.0	4.5	14.6	1.5	-12.8	/	/
